Among all 330,000 compounds or so, about 960 (0.29%) were called active. Only a selection was taken, and actives are over-represented in it overall. Values without a mark were called inactive.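 The calls were made as follows: active = compounds whose signal lies at least 3.5 SD above the mean of all wells on their plate; inactive = the rest.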

A short description of the experiment: small molecules increasing insulinoma cell replication – ATP luminescence, uHTS, primary screen (AID 2380).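 Also: 0% = DMSO-treated cells in low-serum medium and 100% = 10% serum control.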 The following applies: MIN6 cells proliferation, ATPlite luminescence, 48 h; at 10 µM; hits give high values; 100% = growth in 10% serum; cells starved in 0.2% serum. Background: ATP-based viability assays read luminescence as a measure of living cells.
As to `CN(Cc1c(F)cccc1Cl)S(=O)(=O)c1cccs1`, the proliferation is 0%. For `CCOC(=O)C(C)n1nc(-c2ccccc2)c2ccccc2c1=O` (configuration not stated) the value was 4.32%; for `Cc1nn(C(C)C(=O)NCCC2=CCCCC2)c(=O)c2nn(-c3ccccc3)c(C)c12` (configuration not stated), 11.7% (active). For the molecule `CCc1ccc(S(=O)(=O)NCC(O)COc2ccc(OC)cc2)cc1` (configuration not stated), the proliferation was 1.69%. For `CCOc1ccccc1NC(=O)Nc1cc(OC)ccc1OC` the value was 7.28% (active). For `COc1ccccc1N(C)C(=O)c1cc(S(=O)(=O)N2CCc3ccccc32)cn1C` the value was -2.09%; for `O=C(c1ccco1)N1CCN(C(=O)c2ccc(COc3ccc(F)cc3)o2)CC1`, 6.29%; for `COC(=O)C(C(=O)Nc1cccc(C)n1)C1CCCCCC1` (configuration not stated), 0%. As for `O=c1c2ccccc2c(-c2ccc(Br)cc2)nn1Cc1ccccc1`, the proliferation was -5.75%. For `CCOC(=O)c1sc(NC(=O)CCN2CCOCC2)c(C(=O)OCC)c1C` the value was -6.14%; for `CNc1[nH]ncc1[N+](=O)[O-]`, 3.19%. The value for `O=C(Nc1ccc(F)cc1)C1CCCN(S(=O)(=O)c2ccc(-n3cnnn3)cc2)C1` (configuration not stated) was 0% (active); that for `CC1Cn2c(nnc2-c2cccs2)S1` (configuration not stated) was -1.85%; that for `Cc1ccc(OCC(=O)Nc2ccc(NC(=O)c3cccs3)cc2)c(C)c1` was 0%.

`COc1cccc(N=c2oc3c(C)ncc(CO)c3cc2C(N)=O)c1`: the proliferation is -0.09%. For `O=C1c2ccccc2S(=O)(=O)c2cc(N3CCN(c4ccccn4)CC3)ccc21` the value was 12.1% (active); for `COc1ccc(-n2nnnc2SCc2nc(N)nc(N3CCOCC3)n2)cc1`, -2.85%; for `Cc1cc(=O)oc2cc(OCC3CC(c4ccccc4Cl)=NO3)ccc12` (configuration not stated), -5.28%. For `Cc1ccc(C(=O)NC(=S)Nc2ccc(N3CCOCC3)cc2)cc1` the value was -3.24%. The value for `CCOC(=O)c1csc(CCNC(=O)c2oc3c(Cl)cc(C)cc3c2C)n1` was -3.1%; that for `CCCOc1ccc(NC(=O)CC2C(=O)N(C)C(=S)N2Cc2ccc3c(c2)OCO3)cc1` (configuration not stated) was 0%; that for `CC(=O)c1cnc(-c2ccccc2)s1` was 8.82% (active). Consider `COc1ccccc1N=Cc1c(O)c2ccccc2oc1=O`, for which the proliferation is 6.71% (active). For `CCCCC(=O)NCc1ccc(F)cc1` the value was 0%; for `Cc1cc(C)c2c(-n3cccc3)c(NC(=O)OCc3ccccc3)sc2n1`, -5.05%; for `Cc1ccc(O)c(NC(=O)c2cc(-c3ccco3)on2)c1`, -1.09%. The value for `COc1ccc(C)cc1Nc1nc(C)nc2c1oc1ccccc12` was -4.77%; that for `CC(C)c1nnc(NC(=O)COC(=O)/C=C/c2ccc([N+](=O)[O-])cc2)s1` was 0.53%; that for `COc1ccc(C(=O)CCC(=O)Nc2ccc(Cl)cc2)cc1` was -2.97%. For `COc1cc2c(cc1OC)C(C(=O)NCc1ccco1)C1c3ccccc3CCN1C2=O` (configuration not stated) the value was 9.44% (active).

On to `COc1ccc(NS(=O)(=O)c2ccc(N3CCOCC3)c(NC(=O)c3ccccc3Br)c2)cc1`, for which the proliferation is 5.36%. Regarding `CCOc1ccc(-n2c(SCC(=O)Nc3cc(C(=O)O)ccc3Cl)nc3ccccc3c2=O)cc1`, the proliferation was -1.58%.

As to `Cc1cc(NC(=O)CSCC(=O)NC(C)c2ccccc2)no1` (configuration not stated), the proliferation was -3.94%.

Regarding `O=C(O)CC(SCC(=O)Nc1ccc(Br)cc1)C(=O)O` (configuration not stated), the proliferation is -0.34%. The value for `CCCNC(=O)CCn1nc(-c2ccccc2)c2ccccc2c1=O` was 9.9% (active).

For `CC/C(=N/Nc1ccccc1)c1cnnc(SC)n1`, the proliferation is 8.26% (active). For `CCOc1ccc(C(=O)Nc2ccc(CN3CCOCC3)cc2)cc1Cl` the value was -1.37%. For `COC(=O)c1cc(C(=O)NC(C)C2CC3CCC2C3)cc([N+](=O)[O-])c1` (configuration not stated) the value was 0%; for `N#CCc1ccc(NC(=O)c2ccccc2C(=O)Nc2ccc(CC#N)cc2)cc1`, -4.24%; for `COc1ccc(S(=O)(=O)N2CCC(C(=O)NCc3ccco3)CC2)cc1C`, -0.27%. For `COc1cc(/C=C/CO)cc(OC)c1O[C@@H]1O[C@H](CO)[C@@H](O)[C@H](O)[C@H]1O` the value was -0.51%; for `O=C(COC(=O)c1ccccc1)Nc1cccc(S(=O)(=O)N2CCOCC2)c1`, 1.39%. In the case of `O=C(Nc1cccn(Cc2c(Cl)cccc2Cl)c1=O)c1ccc(Cl)cc1`, the proliferation is 0.88%. With `COc1ccc(/C=C2\CCCC3C2=NN(C(=O)c2scnc2C)C3c2ccc(OC)cc2)cc1` (configuration not stated), the proliferation was -5.85%.

With `OCc1ccc(-c2ccccc2)c(-c2ccccc2)c1`, the proliferation was -3.43%. The value for `COCCN(C(=O)CCC(=O)Nc1nccs1)C(C(=O)NC(C)(C)C)c1ccc(Cl)cc1` (configuration not stated) was 5.62%; that for `CC(=O)CC[C@@H](C)O[C@@H]1OC(C)[C@H](O)CC1O` (some centres not stated) was -5.25%. For `CC(C)(C)C1CCC(OC(=O)CCC(=O)Nc2ccccc2)CC1` (configuration not stated) the value was 0%. On to `CC[C@@H]1Cc2cc(O)ccc2C2=C1c1ccc(O)cc1C[C@H]2CC`, for which the proliferation was -8.09%. The value for `O=C(O)c1cccc(S(=O)(=O)N2CC=C(c3ccccc3)CC2)c1` was 0.12%; that for `S=C(Nc1cccc(Cl)c1)Nc1ccc2cn[nH]c2c1` was 0% (active). Turning to `O=C(NNC(=O)C(O)c1ccccc1)NC1CCCCC1` (configuration not stated), the proliferation is -1.83%. For `COc1ccc(CN2CCNC(=O)C2CC(=O)NCc2cn[nH]c2-c2ccccc2)c(F)c1` (configuration not stated) the value was 0.21%; for `CC(NC(=O)c1ccco1)c1ccc2c(c1)OCO2` (configuration not stated), -0.03%. As to `CCOC(=O)C1=C(C)OC(N)=C(C#N)C1c1cncc(-c2ccc(F)cc2)c1` (configuration not stated), the proliferation is -3.32%.

For `OC1CN=C2Sc3ccccc3N2C1` (configuration not stated), the proliferation is 5.2% (active). `C=CCn1c(=O)c(C(=O)NCc2ccc3c(c2)OCO3)c(O)c2ccccc21`: the proliferation was -5.37%. The value for `COc1ccc(N(CC(=O)Nc2cc(OC)cc(OC)c2)S(=O)(=O)c2c(C)n[nH]c2C)cc1` was -2.27%; that for `Cc1cccc2c1-c1sc(C(=O)NCCCN3CCc4ccccc4C3)cc1CO2` was -7.36%.

Regarding `Cc1ccccc1CNC(=O)CCC(=O)N1Cc2ccccc2Oc2ncccc21`, the proliferation is 12.5% (active). Take `CC(=O)NC(C)(C)C1CC=C(C)/C(=N\O)C1` (configuration not stated): the proliferation is -0.3%.

For `CCCCn1c(N)c(N(CCOC)C(=O)c2cccc(S(=O)(=O)N3CCCCC3)c2)c(=O)[nH]c1=O`, the proliferation is 1.76%.

As to `Cc1cccn2c(=O)c3cc(C(=O)NCCN4CCOCC4)c(=N)n(Cc4cccnc4)c3nc12`, the proliferation was -6.51%.

As to `Nc1[nH]c(=S)nc2nc(-c3ccccc3)c(-c3ccccc3)nc12`, the proliferation is -5.91%. The value for `Cc1cccc(CN2CCC(n3nccc3NC(=O)c3ccccc3C)CC2)n1` was 0.34%; that for `O=S(=O)(NCCc1ccc(F)cc1)c1cccc2cccnc12` was 3.17%; that for `CCOC(=O)N1CCN(C(=O)c2ccc3c(=O)n(CCc4ccc(OC)c(OC)c4)c(=O)[nH]c3c2)CC1` was 2.68%. The value for `COc1ccc(CNC(=O)C(C)n2nc(C)c3c(C)n(-c4ccccc4)nc3c2=O)c(OC)c1` (configuration not stated) was 0.39%; that for `Cn1cc(CN2CCC(C(O)CCc3ccccc3)CC2)c(-c2ccccc2F)n1` (configuration not stated) was 11.8% (active); that for `Cc1noc(COc2ccccc2OCc2onc(C)c2Cl)c1Cl` was -3.09%. For `COC(C(=O)NCc1ccccc1C)c1ccccc1` (configuration not stated) the value was -1.34%.

Consider `COc1ccccc1C(=O)N1CCN=C1SCc1cccnc1`, for which the proliferation was 0.39%. The value for `CN(Cc1ccc(F)cc1Cl)S(=O)(=O)c1cccs1` was 5.5% (active); that for `CCCC(NCC(=O)Nc1ccccc1C(=O)NC1CC1)c1ccccc1` (configuration not stated) was -0.98%; that for `CCOc1ccc(NC(=O)Nc2cc(C)ccc2OC)cc1` was -2.89%. With `CCCCn1c(N)c(N(CC)C(=O)/C=C/c2ccco2)c(=O)[nH]c1=O`, the proliferation was -1.59%. With `COC(=O)Cn1nc(-c2ccccc2)c2cc(Cl)ccc21`, the proliferation was -1.48%. The value for `CC(C)(C)N(Cc1ccccc1)C(=O)c1ccncc1` was -4.48%. The value for `COc1ccc(/C=N/NC(=O)C2CC2)c(OC)c1OC` was 0.51%; that for `O=C(/C=C/Nc1ccccc1)c1cnc(-c2ccccc2)s1` was -1.21%. For the molecule `O=c1[nH][nH]c(C(F)(F)F)c1C=NCc1ccccc1Cl`, the proliferation was -0.46%. The value for `C/C(=N\NC(=O)c1ccccc1C)c1ccc(N2CCOCC2)cc1` was 5.16% (active). Consider `CN(CC(=O)Nc1c(Cl)cccc1Cl)C(=O)c1ccncc1`, for which the proliferation was -1.79%. For `COc1ccc2c(c1)C(=C(C#N)C#N)C(=O)N2CCc1ccccc1` the value was -3.84%. The value for `COC(=O)COc1ccc(S(=O)(=O)N2CCOCC2)cc1` was -2.03%; that for `CCOC(=O)Nc1sc(C(=O)N(C)C)c(C)c1C(=O)OCC` was 7.91% (active); that for `CCCCNC(=O)OCCSCCS(=O)(=O)c1ccc(Cl)cc1` was -0.91%. The value for `CN(CCc1cnn(C)c1)Cc1cn(C)nc1-c1ccccc1F` was -0.61%; that for `C/C(Cl)=C\Cn1c(Nc2cccc(C)c2)nc2c1c(=O)n(C)c(=O)n2C` was -1.44%.

In the case of `COc1cccc(CNC(=O)CCC2CCCN(C(=O)c3ccc(F)c(Cl)c3)C2)c1` (configuration not stated), the proliferation is -1.84%. As for `CCn1c(=O)c([N+](=O)[O-])c(NCc2ccc3c(c2)OCO3)c2ccccc21`, the proliferation is 8.6% (active). For `O=C1CCN(Cc2ccccc2)CCN1[C@H](CSc1ccccc1)c1ccccc1` the value was 2.8%.

The values above are taken from PubChem BioAssay AID2380 (Sanford-Burnham Center for Chemical Genomics, 2010).
